Results taken from PubChem BioAssay (Tox21).
“And” between values parts separate entries of the source, which are not always exact repeats. Identical values can stand only once. Records with an inconclusive call do not appear. The source made the active and inactive calls. Unless noted, calls follow the shape of the dose curve; as a rule, active = well fitted curve in the direction sought with a large enough effect in the repeat runs; inconclusive = weak or mixed curves; inactive = no such curve, though single readings can be large; an effect the other way counts as inactive or inconclusive.

Key:
[1] = qHTS assay to identify small molecule antagonists of the retinoid-related orphan receptor gamma (ROR-gamma) signaling pathway - cell viability counter screen (AID 1159520); also: % is scaled to controls: 0 for no effect and ±100 for the full control effect; nearly all actives have a fitted effect of over 50% in size
In short: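 Tet-on ROR gamma CHO cells (1,000/well) were plated 4 hr, given compounds in DMSO for 2 hr at 37 C, then induced with 1 uM final doxycycline for 16 hr. Viability was read as ATP by CellTiter-Glo luminescence after 30 min.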

[2] = target: Nuclear receptor ROR-gamma (Homo sapiens) (UniProt P51449); assay: qHTS assay to identify small molecule antagonists of the retinoid-related orphan receptor gamma (ROR-gamma) signaling pathway (AID 1159521; also: nearly all actives have a fitted effect of over 50% in size; also: potency is read from the fitted curve at half-maximal effect;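 as to activity change, negative = inhibition: CHO cells with doxycycline inducible ROR-gamma driving an RORE luciferase reporter; top concentration of the series differs between compounds; % is scaled to controls: 0 for no effect and ±100 for the full control effect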)
In short: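 CHO Tet-on RORγ, RORE-luc reporter. Cpd 2 h pre-incubation, then dox hyclate 1 uM final, 16 h, 37 C/5% CO2. ONE-Glo luminescence; decrease = antagonist.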

[3] = qHTS assay to identify small molecule agonists of the AP-1 signaling pathway - cell viability counter screen (AID 1159525; calls by dose curve; also: nearly all actives have a fitted effect of over 55% in size; also: potency is read from the fitted curve at half-maximal effect)
In short: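 Each titration point was normalised to DMSO and tetra n-octyl ammonium bromide controls. The read was Cell Titer Glo luminescence after 30 min at RT, following 5 h compound exposure of ME-180 AP-1-bla cells at 37 °C.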

[4] = qHTS assay to identify small molecule agonists of the AP-1 signaling pathway (AID 1159526; calls by dose curve; also: % is scaled to controls: 0 for no effect and ±100 for the full control effect)
[5] = target: Retinoic acid receptor RXR-alpha (Homo sapiens) (UniProt P19793); assay: qHTS assay to identify small molecule agonists of the RXR signaling pathway (AID 1159527; calls by dose curve; also: % is scaled to controls: 0 for no effect and ±100 for the full control effect; nearly all actives have a fitted effect of over 35% in size)
Sequence of Retinoic acid receptor RXR-alpha (Homo sapiens) (P19793 whole entry, looked up): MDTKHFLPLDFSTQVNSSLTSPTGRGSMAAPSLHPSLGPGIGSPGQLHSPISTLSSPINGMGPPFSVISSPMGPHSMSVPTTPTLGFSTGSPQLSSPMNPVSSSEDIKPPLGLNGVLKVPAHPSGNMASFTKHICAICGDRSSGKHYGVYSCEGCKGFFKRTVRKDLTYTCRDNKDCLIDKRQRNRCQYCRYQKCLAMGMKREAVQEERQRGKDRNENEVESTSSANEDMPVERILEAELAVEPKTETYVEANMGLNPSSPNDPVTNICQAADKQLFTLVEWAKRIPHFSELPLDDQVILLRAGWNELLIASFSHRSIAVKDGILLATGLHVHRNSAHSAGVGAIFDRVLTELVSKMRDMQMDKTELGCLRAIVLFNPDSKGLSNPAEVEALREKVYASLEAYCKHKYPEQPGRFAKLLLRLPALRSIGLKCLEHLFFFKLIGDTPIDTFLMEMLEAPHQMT
In short: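 Read-out: beta-lactamase FRET ratio (405 nm excitation, 460 and 530 nm emission) after 2 hr substrate loading at room temperature. Cells were RXR-alpha-UAS-bla HEK 293T treated with compounds for 16 hr in 2% charcoal-stripped FBS medium.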

[6] = qHTS assay to identify small molecule agonists of the RXR signaling pathway - cell viability counter screen (AID 1159529); also: nearly all actives have a fitted effect of over 50% in size; also: potency is read from the fitted curve at half-maximal effect; as to activity change, negative = cytotoxicity: series mostly up to about 77 µM; % is scaled to controls: 0 for no effect and ±100 for the full control effect
In short: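 HEK 293T RXRa-bla cells, 2% CS-FBS; 5 h settle; cpd 16 h 37 C, 5% CO2; CellTiter-Glo 30 min RT, luminescence. Tetraoctyl ammonium bromide as positive control.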

[7] = qHTS assay to identify small molecule agonists of the vitamin D receptor (VDR) signaling pathway - cell viability counter screen (AID 743224); also: nearly all actives have a fitted effect of over 50% in size; also: potency is read from the fitted curve at half-maximal effect; as to activity change, negative = cytotoxicity: series mostly up to about 63 µM; % is scaled to controls: 0 for no effect and ±100 for the full control effect
In short: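 Counter screen for cytotoxicity: VDR-bla cells at 2,000 cells/well, 16 h compound exposure, then CellTiter-Glo luminescence after the beta-lactamase measurement.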

[8] = qHTS assay to identify small molecule agonists of the endoplasmic reticulum stress response signaling pathway - cell viability counter screen (AID 1159517; calls by dose curve; also: nearly all actives have a fitted effect of over 50% in size; also: potency is read from the fitted curve at half-maximal effect)
In short: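 Cytotoxicity of test compounds toward ESRE-bla HeLa cells was assessed after 5 hr exposure. The luminescent CellTiter-Glo signal was measured 30 min after reagent addition.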

[9] = qHTS assay to identify small molecule antagonists of the vitamin D receptor (VDR) signaling pathway - cell viability counter screen (AID 743225); also: nearly all actives have a fitted effect of over 50% in size; also: potency is read from the fitted curve at half-maximal effect
In short: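 Read-out: CellTiter-Glo luminescence measured 30 min after reagent addition at room temperature. Cells were VDR-bla HEK 293T exposed 16 h at 37C, 5% CO2, to compound with 3 nM final calcitriol agonist.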

CCCCCCCCC(C)=O
inactive: Potency [1] | Potency [2] | Potency [3] | Potency [4] | Potency [5] | Potency [6]

CCCC(O)C(O)CO (configuration not stated)
inactive: Potency [1] | Potency [2] | Potency [3] | Potency [4] | Potency [5] | Potency [6]

CN(C)c1ccc(N=NS(=O)(=O)O)cc1
active: Potency [2] 4.33 µM
inactive: Potency [7] | Potency [8] | Potency [4]

O=C(Nc1ccc(Cl)cc1)Nc1ccc(Cl)c(C(F)(F)F)c1
active: Potency [7] 11.9 µM | Potency [9] 12 µM | Potency [8] 21.3 µM | Potency [2] 7.5 µM | Potency [3] 16.9 µM | Potency [6] 12 µM

CCN=c1cc2oc3cc(NCC)c(C)cc3c(-c3ccccc3C(=O)OCC)c-2cc1C
active: Potency [7] 27.4 µM and 24.5 µM | Potency [9] 48.8 µM and 24.5 µM | Potency [8] 24.5 µM and 38.9 µM | Potency [2] 3.84 µM and 6.86 µM | Potency [6] 38.8 µM and 49 µM

CCN(CC)c1ccc(N)cc1
inactive: Potency [9] | Potency [8]
active: Potency [7] 20 µM

COC(=O)NCCC[Si](OC)(OC)OC
active: Potency [7] 49 µM | Potency [2] 54.5 µM
inactive: Potency [9] | Potency [8] | Potency [3]

CCCCC(CC)COC(=O)c1ccc(O)cc1 (configuration not stated)
active: Potency [7] 21.8 µM and 49 µM | Potency [9] 15.4 µM and 38.9 µM | Potency [8] 49 µM | Potency [3] 24.5 µM and 49 µM | Potency [6] 38.8 µM and 49 µM

Cc1occc1SSc1ccoc1C
inactive: Potency [9] | Potency [8] | Potency [2] | Potency [3] | Potency [6]

Cc1cc(Nc2ccc(O)cc2)ccc1N
inactive: Potency [7] | Potency [9] | Potency [8] | Potency [3] | Potency [5]

CCC(C)c1ccccc1 (configuration not stated)
inactive: Potency [1] | Potency [2] | Potency [3] | Potency [4] | Potency [5] | Potency [6]

CCN(CC)c1cccc(C)c1
inactive: Potency [1] | Potency [2] | Potency [3] | Potency [4] | Potency [5] | Potency [6]

Clc1ccc(C(Cn2ccnc2)OCc2c(Cl)cccc2Cl)c(Cl)c1 (configuration not stated)
inactive: Potency [9] | Potency [8]
active: Potency [7] 33.5 µM | Potency [2] 13.3 µM | Potency [6] 26.8 µM

CCCCCCC(C)OC(=O)COc1nc(F)c(Cl)c(N)c1Cl (configuration not stated)
active: Potency [7] 43.6 µM | Potency [9] 49 µM | Potency [8] 54.9 µM | Potency [3] 49 µM | Potency [6] 34.7 µM

COc1ccccc1OCCNCC(O)COc1cccc2[nH]c3ccccc3c12 (configuration not stated)
active: Potency [6] 19 µM
inactive: Potency [8]

CCCC(CC)CCCCCCCN (configuration not stated)
active: Potency [8] 39.9 µM
inactive: Potency [7] | Potency [9] | Potency [3]

CCCOc1sc(C(=O)N2CCC(c3cc(CN)ccc3F)CC2)c(C)c1Br
active: Potency [7] 35.7 µM | Potency [9] 35.7 µM | Potency [8] 44.9 µM | Potency [2] 28.1 µM | Potency [3] 44.9 µM | Potency [6] 17.9 µM

Cc1c(C)n(Cc2ccccc2)c2ccc(C(=O)OCCN(C)C)cc12
inactive: Potency [8] | Potency [3]

S=C(SSSSSSC(=S)N1CCCCC1)N1CCCCC1
inactive: Potency [9] | Potency [8]
active: Potency [7] 0.271 µM | Potency [2] 0.239 µM | Potency [6] 0.606 µM

CCCCCCCCCCc1ccccc1
inactive: Potency [1] | Potency [2] | Potency [3] | Potency [4] | Potency [5] | Potency [6]

CCOC(OCC)C(=O)c1ccccc1
inactive: Potency [1] | Potency [2] | Potency [3] | Potency [4] | Potency [5] | Potency [6]

CCCCCCS
inactive: Potency [1] | Potency [2] | Potency [3] | Potency [4] | Potency [5] | Potency [6]

Clc1ccc(C(Cn2ccnc2)OCc2ccsc2Cl)c(Cl)c1 (configuration not stated)
inactive: Potency [7] | Potency [8]
active: Potency [2] 23.7 µM

NC(=O)c1nc(-c2cccc(-c3cc(F)ccc3OCC(F)(F)C(F)(F)F)c2)n[nH]1
active: Potency [7] 43.6 µM | Potency [8] 61.6 µM | Potency [2] 34.4 µM
inactive: Potency [5]

CCOC(=O)CC(C)O (configuration not stated)
inactive: Potency [1] | Potency [2] | Potency [3] | Potency [4] | Potency [5] | Potency [6]

CCOB(OCC)OCC
inactive: Potency [1] | Potency [2] | Potency [3] | Potency [4] | Potency [5] | Potency [6]

CCCCOCC
inactive: Potency [1] | Potency [2] | Potency [3] | Potency [4] | Potency [5] | Potency [6]

C[n+]1c2cc(N)ccc2cc2ccc(N)cc21 (tested in a mixture with another compound)
inactive: Potency [8] | Potency [3]

O=S(O)O
inactive: activity, negative = cytotoxicity [1] 14% [at 19 µM] | activity change, negative = inhibition [2] 7.25% [at 19 µM] | viability change, negative = cytotoxic [3] 5.55% [at 15.8 µM] | activation [4] 2.22% [at 15.8 µM] | activation [5] -2.24% [at 15.8 µM] | activity change, negative = cytotoxicity [6] -0.924% [at 15.8 µM]
